Hits are enriched below; roughly 2.4% of the tested compounds scored in any of these assays.
NadD block – inhibitors of S. aureus NadD, primary screen, biochemical, colorimetric, uHTS | Nicotinate-nucleotide adenylyltransferase NadD (Staphylococcus aureus N315) | purified NadD enzyme, colorimetric absorbance read-out | inhibition, % at 20 µM | actives 0.78% (n = 360,000) | AID 602399, 2012; in the data active means inhibition above about 26%
PP5 inh – PP5 phosphatase inhibitors, primary screen, biochemical, fluorescence | purified PP5c, OMFP substrate fluorescence | inhibition, % at 6.7 µM | actives 0.18% (n = 320,000) | AID 1987, 2009;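 active means inhibition above the campaign's mean inhibition across all tested compounds plus 3 SD, cut at about 9.5% in these data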;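 further: 0% = DMSO only and 100% = 100 µM cantharidin control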
PP1 counter – PP1-alpha phosphatase inhibitors, primary screen, counter-screen for PP5 inhibitor project, biochemical, fluorescence, OMFP substrate, single point; Serine/threonine-protein phosphatase PP1-alpha catalytic subunit (Homo sapiens), P62136; purified PP1alpha; inhibition, % at 6.7 µM; actives 0.9% (n = 320,000); AID 2235, 2010;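 active means inhibition above the mean inhibition of all tested compounds plus 3 SD, computed separately for each screening campaign, cut at about 15% in these data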
PREPL inhibitor – PREPL enzyme inhibitors, primary screen, biochemical, fluorescence polarization; actives 0.68% (n = 320,000); recombinant PREPL, fluorescence polarization activity-based probe; Prolyl endopeptidase-like (Homo sapiens), Q4J6C6; inhibition, % at 5.96 µM; in the data active means inhibition above about 43%;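 further: 0% = enzyme with DMSO and 100% = wells lacking enzyme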
Rpn11 block – Rpn11 (PSMD14) deubiquitinase inhibitors, primary screen, biochemical, fluorescence polarization, uHTS | inhibition, % at 20 µM | AID 588493, 2011 | actives 0.59% (n = 360,000) | human 26S proteasome, Ub4-pepOG fluorescence polarization; 20S core pre-blocked with epoxomicin;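 active means inhibition at 20 µM, scaled to each plate's controls, above about 33%, limit read from the data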
Target sequence (O00487 whole entry, looked up): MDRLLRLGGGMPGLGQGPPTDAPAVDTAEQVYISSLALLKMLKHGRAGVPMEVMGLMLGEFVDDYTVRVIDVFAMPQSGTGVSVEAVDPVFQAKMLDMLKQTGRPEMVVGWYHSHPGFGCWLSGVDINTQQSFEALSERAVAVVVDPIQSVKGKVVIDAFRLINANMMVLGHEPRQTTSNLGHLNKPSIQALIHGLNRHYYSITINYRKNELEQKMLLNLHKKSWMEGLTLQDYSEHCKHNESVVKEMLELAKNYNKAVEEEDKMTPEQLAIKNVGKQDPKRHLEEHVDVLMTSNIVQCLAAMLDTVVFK
PP1 confirm – PP1 phosphatase inhibitors, confirmation, biochemical, fluorescence, OMFP substrate, triplicate; shares compounds with PP1 counter; inhibition, % at 6.7 µM; AID 2358, 2010; purified PP1alpha; actives 52% (n = 1,900);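 active means mean PP1 inhibition above a set limit taken from the earlier primary screen, cut at about 15% in these data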
PP5 inh counter – PP5 phosphatase inhibition by PP1 hits, confirmation, counter-screen for PP1 inhibitor project, biochemical, fluorescence, triplicate; shares compounds with PP1 counter; purified PP5c, OMFP fluorescence; inhibition, % at 6.7 µM; actives 4% (n = 1,900); AID 2360, 2010;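 active means mean PP5 inhibition over triplicate wells above about 9.5% taken from the earlier PP1 screen, limit read from the data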
Starred values were filed as active, the others as inactive; . = not tested or not shown; ! = not confirmed by another sample.

SMILES	NadD block	PP5 inh	PP1 counter	PREPL inhibitor	Rpn11 block	PP1 confirm	PP5 inh counter
CCCCN(CCCC)S(=O)(=O)c1ccc(C(=O)Nc2nnc(COC)o2)cc1	13	0	23*	-8	8	16*	-2
CC(C)CC1OC(C(C)C)Cc2[nH]c(=S)[nH]c(=O)c21 (centres undefined)	7	.	.	.	.	.	.
COc1cccc(/C=N/Nc2cc(-n3nc(C)cc3-c3ccccc3)ncn2)c1O	29	3	21*	15	15	32*	-1
Oc1ccc(/C=N/Nc2ccc(Cl)nn2)c(O)c1O	-1	2	18*	27	1	38*	-6
CCN(CC(=O)Nc1cccc(OC)c1)CC(=O)Nc1ccc(C)cc1Cl	-5	2	4	-14	-3	.	.
COc1cccc(/C=N/Nc2nc(Nc3ccccc3)nc(-n3nc(C)cc3C)n2)c1O	27	11*	35*	38	2	36*	3
Cc1noc(/C=C/c2ccco2)c1S(=O)(=O)N1CCC(C(=O)N2CCc3ccccc3C2)CC1	47*	6	19*	12	36	26*	2
Clc1ccc(N=c2ssnc2Cl)cc1	28	0	19*	5	4	1	-1
O=C(NCc1ccccc1Br)c1cccc2c1C(=O)c1ccc(N3CCOCC3)cc1S2(=O)=O	.	-2	28*	4	.	37*	-7
Cc1ccc(C(=O)OCc2nc3ccsc3c(=O)[nH]2)o1	-4	-3	1	2	0	.	.
O=C(CNS(=O)(=O)c1ccc(Br)cc1Cl)OCC(=O)c1ccc[nH]1	8	0	35*	5	1	1	-5
COc1cccc(/C=C/C(=O)OCC(=O)Nc2nnc(-c3ccccc3)o2)c1	7	-2	38*	9	7	25*	-1
CCc1ccc2[nH]c(=O)c(CN(CCN(CC)CC)C(=S)NCc3ccco3)cc2c1	-2	-1	5	-15	10	.	.
CN(C(=O)CN1CCCCCC1)c1c(N)n(Cc2ccccc2)c(=O)[nH]c1=O	9	0	-2	6	-1	.	.
O=S1(=O)CC(N2CC=CC2)CN1Cc1cn(Cc2ccc(Cl)cc2)nn1 (centres undefined)	-3	.	.	.	.	.	.
CN(C)N=Nc1ccc(S(N)(=O)=O)cc1	-3	-2	-4	3	3	.	.
COc1ccc(OC)c(S(=O)(=O)N2CCN3CCCC3C2)c1 (centres undefined)	-2	0	-3	9	0	.	.
O=C(CN(Cc1ccccc1)C(=O)CCl)c1cccc(Br)c1	-3	1	-2	-26	6	.	.
O=C(NNC(=O)C1CCC1)c1ccc(F)cc1	4	.	.	.	-2	.	.
NC(=O)c1nnn(-c2nonc2N)c1-c1ccc([N+](=O)[O-])cc1	-2	-1	-3	15	-2	.	.
COc1ccc(C(=O)Nc2ccc(-c3nnn(CC(=O)NCc4ccco4)n3)cc2)cc1	1	-3	20*	-15	-3	24*	-2
CCC[C@@H]1C=C(C(=O)OCC)[C@H](c2ccccc2)N1S(=O)(=O)c1ccc(C)cc1	6	.	.	.	2	.	.
CS(=O)(=O)N(Cc1ccc(Cl)cc1)c1ccc(C(=O)N/N=C/c2cc3ccccc3nc2Cl)cc1	30	1	-1	9	0	.	.
COc1ccc2cc3c(N)nn(C(=O)Cc4c[nH]c5ccccc45)c3nc2c1	26	5	19*	35	9	17*	4
CC(OC(=O)CC1CC2CCC1C2)C(=O)Nc1cccc(S(=O)(=O)N2CCOCC2)c1 (centres undefined)	-6	5	2	13	-2	.	.
SMILES	NadD block	PP5 inh	PP1 counter	PREPL inhibitor	Rpn11 block	PP1 confirm	PP5 inh counter
COc1ccc(NC(=O)CSc2nc3nc(C)cc(C)c3c(=O)[nH]2)cc1OC	-3	.	.	8	6	.	.
COc1ccc(NC(=O)c2cn(CCC#N)nc2-c2cc3ccccc3o2)cc1	-11	1	4	2	2	.	.
CC(C)(C)CC(C)(C)c1ccc(OCCOCC[N+](C)(C)Cc2ccccc2)cc1	15	2	21*	25	18	0	3
Cc1c(C)n(CC(O)CN2CCCCC2)c2ccccc12 (centres undefined)	-3	1	-2	6	5	.	.
C=CCN(c1ccccc1)S(=O)(=O)c1cccc(C(=O)Nc2ccncc2)c1	-1	5	-1	-18	-1	.	.
Cc1ccc(CNC(=O)CNC(=O)c2ccc(C(C)(C)C)cc2)n1C	4	.	.	34	-1	.	.
Cc1cccc(CCNC(=O)CNS(=O)(=O)c2ccc3nc(C)sc3c2)c1	6	1	-1	14	-1	.	.
CCC(=O)N1CCCC1(C)C(=O)Nc1ccc2nc(C)ccc2c1 (centres undefined)	4	.	.	.	2	.	.
O=C(Nc1nc(-c2ccccc2)cs1)c1ccccc1NS(=O)(=O)c1ccc(F)cc1	10	9	21*	18	7	21*	13*
CC1Nc2ncnc(N3CCc4ccccc4C3)c2N(Cc2ccc(Br)cc2)C1=O (centres undefined)	45*!	4	23*	-61	29	19*	0
COc1ccc(C[C@H]2CN3C(=NC[C@@H]3Cc3ccccc3)N2CCNC(=O)c2ccc(C)c(Br)c2)cc1	13	-1	22*	8	4	-7	-2
COc1ccc(S(=O)(=O)N2CCOCC2)cc1NC(=O)CSc1nnc(N)s1	1	0	-1	7	2	.	.
CCn1cc(C(=O)O)c(=O)c2cc(F)c(N3CCN(C(=S)Nc4ccccc4OC)CC3)cc21	4	2	25*	-5	-5	15	-4
Cc1cccc(N2CSC3=C(C#N)C(c4ccc(C)o4)CC(=O)N3C2)c1 (centres undefined)	.	5	20*	24	.	16*	3
CCCCC(=O)NC(c1ccc(N(C)C)cc1)c1ccc2cccnc2c1O (centres undefined)	6	1	29*	23	23	21*	-4
